# Test results published in PubChem BioAssay AID1159580 (chemical genetic matrix, 2015).
# Among all 5,500 compounds or so, about 2,000 (36%) were called active. Another 18% or so got no clear call; they are omitted. Some of the results follow. Unmarked numbers belong to inactive results. Cut-off read from the data, not from the text of the source: active = normalized growth mostly below about 0.91 (no sharp cut-off); inconclusive = no clear call, values can overlap the other calls; inactive = mostly above about 0.92.
# Test: chemical genetic growth profiling, strain panel (AID 1159580);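 note: tested at 20 µM; growth read once vehicle control cultures reached saturation at 30 °C; 1 = growth at the plate median or of vehicle wells; lower values mean less growth of the strain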
# Settings: growth OD
smiles,measurement,setting,value
CN1C[C@H](C(=O)N[C@]2(C)O[C@@]3(O)[C@@H]4CCCN4C(=O)[C@H](Cc4ccccc4)N3C2=O)C[C@@H]2c3cccc4[nH]cc(c34)C[C@H]21,normalized growth,"S. cerevisiae deletion strains, locus YKL009W, strain mrt4, active compounds read low",0.97
same,normalized growth,"S. cerevisiae deletion strains, locus YKL068W, active compounds read low",0.989
same,normalized growth,"S. cerevisiae deletion strains, locus YKL085W, strain MDH1 (second series), active compounds read low",0.987
same,normalized growth,"S. cerevisiae deletion strains, locus YKL085W, strain MDH1, active compounds read low",0.987
same,normalized growth,"S. cerevisiae deletion strains, locus YKL160W, strain elf1, active compounds read low",0.928
same,normalized growth,"S. cerevisiae deletion strains, locus YKL190W, strain CNB1, active compounds read low",0.992
same,normalized growth,"S. cerevisiae deletion strains, locus YKR001C, strain vps1, active compounds read low",1
same,normalized growth,"S. cerevisiae deletion strains, locus YKR026C, strain gcn3, active compounds read low",0.996
same,normalized growth,"S. cerevisiae deletion strains, locus YKR091W, strain srl3, active compounds read low",0.983
same,normalized growth,"S. cerevisiae deletion strains, locus YLL001W, strain dnm1, active compounds read low",0.92
same,normalized growth,"S. cerevisiae deletion strains, locus YLL026W, active compounds read low",0.988
same,normalized growth,"S. cerevisiae deletion strains, locus YLL041C, strain sdh2, active compounds read low",0.997
same,normalized growth,"S. cerevisiae deletion strains, locus YLR027C, strain aat2, active compounds read low",0.992
same,normalized growth,"S. cerevisiae deletion strains, locus YLR039C, strain RIC1, active compounds read low",1.06
same,normalized growth,"S. cerevisiae deletion strains, locus YLR058C, strain SHM2, active compounds read low",0.957
same,normalized growth,"S. cerevisiae deletion strains, locus YLR102C, strain apc9, active compounds read low",0.974
same,normalized growth,"S. cerevisiae deletion strains, locus YLR113W, strain HOG1, active compounds read low",1.07
same,normalized growth,"S. cerevisiae deletion strains, locus YLR221C, strain rsa3, active compounds read low",0.997
same,normalized growth,"S. cerevisiae deletion strains, locus YLR258W, strain gsy2, active compounds read low",1.01
same,normalized growth,"S. cerevisiae deletion strains, locus YLR262C, strain YPT6 (second series), active compounds read low",0.973
same,normalized growth,"S. cerevisiae deletion strains, locus YLR262C, strain YPT6, active compounds read low",1.06
same,normalized growth,"S. cerevisiae deletion strains, locus YLR268W, strain sec22, active compounds read low",0.973
same,normalized growth,"S. cerevisiae deletion strains, locus YLR320W, strain mms22, active compounds read low",0.969
same,normalized growth,"S. cerevisiae deletion strains, locus YLR330W, strain CHS5, active compounds read low",0.984
same,normalized growth,"S. cerevisiae deletion strains, locus YLR342W, strain FKS1 (second series), active compounds read low",0.906
same,normalized growth,"S. cerevisiae deletion strains, locus YLR342W, strain FKS1, active compounds read low",1.01
same,normalized growth,"S. cerevisiae deletion strains, locus YLR357W, strain rsc2, active compounds read low",0.957
same,normalized growth,"S. cerevisiae deletion strains, locus YLR370C, strain arc18, active compounds read low",0.987
same,normalized growth,"S. cerevisiae deletion strains, locus YLR371W, strain rom2, active compounds read low",0.974
same,normalized growth,"S. cerevisiae deletion strains, locus YLR384C, strain iki3, active compounds read low",1.01
same,normalized growth,"S. cerevisiae deletion strains, locus YLR418C, strain cdc73, active compounds read low",0.803 (active)
same,normalized growth,"S. cerevisiae deletion strains, locus YML016C, strain PPZ1, active compounds read low",0.979
same,normalized growth,"S. cerevisiae deletion strains, locus YML032C, strain rad52, active compounds read low",0.979
same,normalized growth,"S. cerevisiae deletion strains, locus YML120C, strain ndi1, active compounds read low",0.95
same,normalized growth,"S. cerevisiae deletion strains, locus YML124C, strain tub3, active compounds read low",0.982
same,normalized growth,"S. cerevisiae deletion strains, locus YMR058W, strain fet3, active compounds read low",0.965
same,normalized growth,"S. cerevisiae deletion strains, locus YMR078C, strain ctf18, active compounds read low",0.963
same,normalized growth,"S. cerevisiae deletion strains, locus YMR125W, strain sto1, active compounds read low",0.921
same,normalized growth,"S. cerevisiae deletion strains, locus YMR129W, active compounds read low",0.989
same,normalized growth,"S. cerevisiae deletion strains, locus YMR205C, strain PFK2, active compounds read low",0.946
same,normalized growth,"S. cerevisiae deletion strains, locus YMR223W, strain ubp8, active compounds read low",0.941
same,normalized growth,"S. cerevisiae deletion strains, locus YMR231W, strain pep5, active compounds read low",1.01
same,normalized growth,"S. cerevisiae deletion strains, locus YMR263W, strain SAP30, active compounds read low",0.959
same,normalized growth,"S. cerevisiae deletion strains, locus YMR307W, strain GAS1, active compounds read low",0.821
same,normalized growth,"S. cerevisiae deletion strains, locus YNL067W, strain RPL9B, active compounds read low",0.961
same,normalized growth,"S. cerevisiae deletion strains, locus YNL071W, strain lat1, active compounds read low",0.994
same,normalized growth,"S. cerevisiae deletion strains, locus YNL128W, strain TEP1, active compounds read low",0.96
same,normalized growth,"S. cerevisiae deletion strains, locus YNL153C, strain GIM3, active compounds read low",0.965
same,normalized growth,"S. cerevisiae deletion strains, locus YNL183C, strain NPR1, active compounds read low",0.98
same,normalized growth,"S. cerevisiae deletion strains, locus YNL209W, strain ssb2, active compounds read low",0.981
same,normalized growth,"S. cerevisiae deletion strains, locus YNL233W, strain BNI4, active compounds read low",0.933
same,normalized growth,"S. cerevisiae deletion strains, locus YNL248C, strain rpa49, active compounds read low",0.933
same,normalized growth,"S. cerevisiae deletion strains, locus YNL250W, strain rad50, active compounds read low",0.984
same,normalized growth,"S. cerevisiae deletion strains, locus YNL271C, strain bni1, active compounds read low",0.974
same,normalized growth,"S. cerevisiae deletion strains, locus YNL298W, strain CLA4, active compounds read low",0.985
same,normalized growth,"S. cerevisiae deletion strains, locus YNL307C, strain MCK1, active compounds read low",0.967
same,normalized growth,"S. cerevisiae deletion strains, locus YNL322C, strain KRE1 (second series), active compounds read low",0.989
same,normalized growth,"S. cerevisiae deletion strains, locus YNL322C, strain KRE1, active compounds read low",0.996
same,normalized growth,"S. cerevisiae deletion strains, locus YNR049C, strain mso1, active compounds read low",0.983
same,normalized growth,"S. cerevisiae deletion strains, locus YNR052C, strain pop2, active compounds read low",0.972
same,normalized growth,"S. cerevisiae deletion strains, locus YOL006C, strain TOP1, active compounds read low",0.79
same,normalized growth,"S. cerevisiae deletion strains, locus YOL012C, strain htz1",0.956
same,normalized growth,"S. cerevisiae deletion strains, locus YOL147C, strain pex11, active compounds read low",0.975
same,normalized growth,"S. cerevisiae deletion strains, locus YOR001W, strain rrp6, active compounds read low",1.05
same,normalized growth,"S. cerevisiae deletion strains, locus YOR061W, strain CKA2, active compounds read low",0.986
same,normalized growth,"S. cerevisiae deletion strains, locus YOR069W, strain VPS5, active compounds read low",0.989
same,normalized growth,"S. cerevisiae deletion strains, locus YOR070C, strain gyp1, active compounds read low",1
same,normalized growth,"S. cerevisiae deletion strains, locus YOR080W, strain dia2, active compounds read low",0.996
same,normalized growth,"S. cerevisiae deletion strains, locus YOR083W, strain WHI5, active compounds read low",0.931
same,normalized growth,"S. cerevisiae deletion strains, locus YOR106W, strain vam3, active compounds read low",0.914
same,normalized growth,"S. cerevisiae deletion strains, locus YOR136W, strain idh2, active compounds read low",0.977
same,normalized growth,"S. cerevisiae deletion strains, locus YOR144C, strain elg1, active compounds read low",0.985
same,normalized growth,"S. cerevisiae deletion strains, locus YOR184W, strain ser1, active compounds read low",0.943
same,normalized growth,"S. cerevisiae deletion strains, locus YOR231W, strain MKK1, active compounds read low",1.05
same,normalized growth,"S. cerevisiae deletion strains, locus YOR265W, strain rbl2, active compounds read low",0.994
same,normalized growth,"S. cerevisiae deletion strains, locus YOR270C, strain vph1, active compounds read low",0.909
same,normalized growth,"S. cerevisiae deletion strains, locus YOR290C, strain snf2, active compounds read low",0.962
same,normalized growth,"S. cerevisiae deletion strains, locus YOR316C, strain cot1, active compounds read low",0.971
same,normalized growth,"S. cerevisiae deletion strains, locus YPL051W, strain arl3, active compounds read low",0.992
same,normalized growth,"S. cerevisiae deletion strains, locus YPL055C, strain LGE1, active compounds read low",0.91
same,normalized growth,"S. cerevisiae deletion strains, locus YPL078C, strain atp4, active compounds read low",0.926
same,normalized growth,"S. cerevisiae deletion strains, locus YPL106C, strain sse1, active compounds read low",0.967
same,normalized growth,"S. cerevisiae deletion strains, locus YPL240C, strain hsp82, active compounds read low",0.989
same,normalized growth,"S. cerevisiae deletion strains, locus YPL241C, strain CIN2, active compounds read low",0.993
same,normalized growth,"S. cerevisiae deletion strains, locus YPL256C, strain CLN2, active compounds read low",1.03
same,normalized growth,"S. cerevisiae deletion strains, locus YPR119W, strain clb2, active compounds read low",0.967
same,normalized growth,"S. cerevisiae deletion strains, locus YPR141C, strain kar3, active compounds read low",0.968
same,normalized growth,"S. cerevisiae deletion strains, locus YPR163C, strain tif3, active compounds read low",0.989
same,normalized growth,"S. cerevisiae deletion strains, locus YPR167C, strain met16, active compounds read low",0.969
same,normalized growth,"S. cerevisiae deletion strains, strain wtn01, active compounds read low",0.965
same,normalized growth,"S. cerevisiae strains, strain wild type, active compounds read low",0.986
